Test results published in PubChem BioAssay.
Results filed as inconclusive are left out. Activity calls are given as the source filed them.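 Rule for the calls, unless noted: active = normalized viability below 100% at a tested concentration; inactive = the rest.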

Legend:
[1] = viability loss in pontine glioma line – cell-based, SU-DIPG-XVII, MIPE5.0, CellTiter-Glo, qHTS, dose response (AID 1347060; cut-off not given, nearly all actives have AC50 up to about 26 µM;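 for AC50: cells exposed to compound for 48 hours before viability readout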); details: CellTiter-Glo ATP luminescence
[2] = viability loss in pontine glioma line – cell-based, JHH-DIPG-1, MIPE4.0, CellTiter-Glo, qHTS, dose response (AID 1347062; cut-off not given, nearly all actives have AC50 up to about 27 µM;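 for AC50: cells exposed to compound for two days before readout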); details: JHH-DIPG-1 viability, CellTiter-Glo ATP luminescence
[3] = viability loss in pontine glioma line – cell-based, SU-DIPG-IV, MIPE4.0, CellTiter-Glo, qHTS, dose response (AID 1347063; cut-off not given, nearly all actives have AC50 up to about 30 µM;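 note: compound exposure lasted 48 hours before the viability readout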); details: CellTiter-Glo ATP luminescence
[4] = viability loss in pontine glioma line – cell-based, SU-DIPG-XXV, MIPE5.0, CellTiter-Glo, qHTS, dose response (AID 1347065; cut-off not given, nearly all actives have AC50 up to about 26 µM;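 note: cells exposed to compound for 48 hours before ATP readout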); details: CellTiter-Glo ATP luminescence
[5] = growth inhibition of DIPG cells – cell-based, MIPE4.0 library, CellTiter-Glo luminescence, qHTS (AID 1347066; cut-off not given, nearly all actives have AC50 up to about 30 µM;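 note: cells exposed to compound for 48 hours before readout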); details: SU-DIPG-VI viability, CellTiter-Glo ATP luminescence
[6] = JHH-DIPG-1 glioma cell viability, MIPE5.0 library, CellTiter-Glo luminescence, qHTS (AID 1347067; cut-off not given, nearly all actives have AC50 up to about 26 µM;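 note: cells exposed to compound for 48 hours before readout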); details: JHH-DIPG-1 glioma viability, CellTiter-Glo ATP luminescence
[7] = growth inhibition of DIPG cells – cell-based, MIPE5.0 library, qHTS (AID 1347068; cut-off not given, nearly all actives have IC50 up to about 30 µM;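 for IC50: cells exposed to compound for 48 hours before viability readout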); details: SU-DIPG-XXV viability
[8] = viability loss with induced miR-34 in A549 – imaging, A549 dox-inducible miR-34, nuclei and caspase counts, primary screen (AID 1347080;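 active = compounds whose cell count with miR-34 switched on is under 0.7 times the count with it off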); details: A549 miR-34 inducible, Hoechst nuclei count, 48 h
[9] = MELAS cybrid and Rieske KO viability enhancers – cell-based, MELAS cybrids, Rieske KO mouse fibroblasts, CellTiter-Glo, primary screen (AID 1508586;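 active = mean z-score across replicates of 1.96 or higher in either the MELAS or the Rieske mutant cell line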;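 note: z relative to plate mean and SD of compound and empty wells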); details: low glucose
[10] = compounds altering HSF1 focus formation in cells – imaging, Selleck Cancer Library (AID 1347162; in the data active = plate-normalised HSF1 focus index below about 0.46); details: human cells, HSF1 nuclear foci imaging, at 10 µM; SSMD: measured here: HSF1 foci SSMD mean; cell count: measured here: cell number; plate-normalised HSF1 focus index: stronger effect = lower value
[11] = drug combination growth inhibition, ovarian cancer – cell-based, oncology-focused library, rucaparib conditional, profiling panel (AID 1508598); details: patient-derived ovarian cancer cells, CellTiter-Glo viability, 144 h, stronger effect = lower value
[12] = stronger effect = lower value, cell number ratio, induced over uninduced
[13] = measured here: relative caspase fold change +Dox/-Dox
[14] = measured here: total cells with miR-34 induction, stronger effect = lower value
[15] = measured here: total cells without miR-34 induction
[16] = MELAS cybrid survival, CellTiter-Glo 48 h, stronger effect = higher value
[17] = Rieske KO mouse fibroblast survival, CellTiter-Glo 72 h
[18] = at 0.000305 µM, OCI-C5x cells, with rucaparib 10 µM, 100% = cells with rucaparib alone
[19] = at 0.000305 µM, OCI-C5x cells, without rucaparib
[20] = at 0.000305 µM, OCI-P5x cells, with rucaparib 20 µM, 100% = cells with rucaparib alone
[21] = at 0.000305 µM, OCI-P5x cells, without rucaparib
[22] = at 0.00122 µM, OCI-C5x cells, with rucaparib 10 µM, 100% = cells with rucaparib alone
[23] = at 0.00122 µM, OCI-C5x cells, without rucaparib
[24] = at 0.00122 µM, OCI-P5x cells, with rucaparib 20 µM, 100% = cells with rucaparib alone
[25] = at 0.00122 µM, OCI-P5x cells, without rucaparib
[26] = at 0.00488 µM, OCI-C5x cells, with rucaparib 10 µM, 100% = cells with rucaparib alone
[27] = at 0.00488 µM, OCI-C5x cells, without rucaparib
[28] = at 0.00488 µM, OCI-P5x cells, with rucaparib 20 µM, 100% = cells with rucaparib alone
[29] = at 0.00488 µM, OCI-P5x cells, without rucaparib
[30] = at 0.0195 µM, OCI-C5x cells, with rucaparib 10 µM, 100% = cells with rucaparib alone
[31] = at 0.0195 µM, OCI-C5x cells, without rucaparib
[32] = at 0.0195 µM, OCI-P5x cells, with rucaparib 20 µM, 100% = cells with rucaparib alone
[33] = at 0.0195 µM, OCI-P5x cells, without rucaparib
[34] = at 0.0781 µM, OCI-C5x cells, with rucaparib 10 µM, 100% = cells with rucaparib alone
[35] = at 0.0781 µM, OCI-C5x cells, without rucaparib
[36] = at 0.0781 µM, OCI-P5x cells, with rucaparib 20 µM, 100% = cells with rucaparib alone
[37] = at 0.0781 µM, OCI-P5x cells, without rucaparib
[38] = at 0.313 µM, OCI-C5x cells, with rucaparib 10 µM, 100% = cells with rucaparib alone
[39] = at 0.313 µM, OCI-C5x cells, without rucaparib
[40] = at 0.313 µM, OCI-P5x cells, with rucaparib 20 µM, 100% = cells with rucaparib alone
[41] = at 0.313 µM, OCI-P5x cells, without rucaparib
[42] = at 1.25 µM, OCI-C5x cells, with rucaparib 10 µM, 100% = cells with rucaparib alone
[43] = at 1.25 µM, OCI-C5x cells, without rucaparib
[44] = at 1.25 µM, OCI-P5x cells, with rucaparib 20 µM, 100% = cells with rucaparib alone
[45] = at 1.25 µM, OCI-P5x cells, without rucaparib
[46] = at 5 µM, OCI-C5x cells, with rucaparib 10 µM, 100% = cells with rucaparib alone
[47] = at 5 µM, OCI-C5x cells, without rucaparib
[48] = at 5 µM, OCI-P5x cells, with rucaparib 20 µM, 100% = cells with rucaparib alone
[49] = at 5 µM, OCI-P5x cells, without rucaparib

## Cc1ccc(S(=O)(=O)OCC(=O)Nc2ccc(C(=O)O)c(O)c2)cc1
[1]
  outcome: inactive
[2]
  outcome: inactive
[3]
  outcome: inactive
[4]
  outcome: inactive
[5]
  outcome: inactive
[6]
  outcome: inactive
[7]
  outcome: inactive
[8]; [12]
  fold change: 0.894 (inactive)
[8]; [13]
  fold change: 0.798
[8]; [14]
  cell count: 6690
[8]; [15]
  cell count: 7480
[9]; [16]
  z-score: -0.344 (inactive)
[9]; [17]
  z-score: 0.295

## CC(=O)OCC(=O)[C@@]1(O)[C@H](C)C[C@H]2[C@@H]3C=C(C)C4=Cc5c(cnn5-c5ccccc5)C[C@]4(C)[C@H]3[C@@H](O)C[C@@]21C
[1]
  AC50: 20.9 µM (active)
[2]
  AC50: 9.35 µM (active)
[3]
  AC50: 5.26 µM (active)
[4]
  AC50: 23.5 µM (active)
[5]
  AC50: 26.4 µM (active)
[7]
  outcome: inactive

## CC(C)CC(=O)Nc1n[nH]c2c1CN(C(=O)C1CCN(C)CC1)C2(C)C
[1]
  AC50: 6.61 µM (active)
[2]
  AC50: 1.05 µM (active)
[3]
  AC50: 2.35 µM (active)
[4]
  AC50: 10.5 µM (active)
[6]
  AC50: 4.17 µM (active)
[7]
  IC50: 10.5 µM (active)
[8]; [12]
  fold change: 1.09 (inactive)
[8]; [13]
  fold change: 0.942
[8]; [14]
  cell count: 1320
[8]; [15]
  cell count: 1210
[10]
  SSMD: -5.41
  cell count: 7270
  plate-normalised HSF1 focus index: 0.661 (inactive)
[9]; [16]
  z-score: 2.08 (active)
[9]; [17]
  z-score: -0.842
[11]; [18]
  viability: 123% (inactive)
[11]; [19]
  viability: 128% (inactive)
[11]; [20]
  viability: 101% (inactive)
[11]; [21]
  viability: 115% (inactive)
[11]; [22]
  viability: 108% (inactive)
[11]; [23]
  viability: 125% (inactive)
[11]; [24]
  viability: 101% (inactive)
[11]; [25]
  viability: 118% (inactive)
[11]; [26]
  viability: 120% (inactive)
[11]; [27]
  viability: 128% (inactive)
[11]; [28]
  viability: 95.7% (active)
[11]; [29]
  viability: 112% (inactive)
[11]; [30]
  viability: 120% (inactive)
[11]; [31]
  viability: 130% (inactive)
[11]; [32]
  viability: 75.5% (active)
[11]; [33]
  viability: 92.9% (active)
[11]; [34]
  viability: 112% (inactive)
[11]; [35]
  viability: 134% (inactive)
[11]; [36]
  viability: 107% (inactive)
[11]; [37]
  viability: 122% (inactive)
[11]; [38]
  viability: 109% (inactive)
[11]; [39]
  viability: 118% (inactive)
[11]; [40]
  viability: 99.5% (active)
[11]; [41]
  viability: 96% (active)
[11]; [42]
  viability: 109% (inactive)
[11]; [43]
  viability: 113% (inactive)
[11]; [44]
  viability: 75.7% (active)
[11]; [45]
  viability: 69% (active)
[11]; [46]
  viability: 45.8% (active)
[11]; [47]
  viability: 69.4% (active)
[11]; [48]
  viability: 25.6% (active)
[11]; [49]
  viability: 6.68% (active)

## CC(C)C[C@H](NC(=O)CNC(=O)c1cc(Cl)ccc1Cl)B(O)O
[1]
  AC50: 0.166 µM (active)
[2]
  AC50: 0.166 µM (active)
[3]
  AC50: 0.118 µM (active)
[4]
  AC50: 0.0833 µM (active)
[6]
  AC50: 0.263 µM (active)
[7]
  IC50: 0.105 µM (active)
[10]
  SSMD: -0.17
  cell count: 6790
  plate-normalised HSF1 focus index: 0.988 (inactive)
[11]; [18]
  viability: 111% (inactive)
[11]; [19]
  viability: 132% (inactive)
[11]; [20]
  viability: 106% (inactive)
[11]; [21]
  viability: 121% (inactive)
[11]; [22]
  viability: 112% (inactive)
[11]; [23]
  viability: 130% (inactive)
[11]; [24]
  viability: 106% (inactive)
[11]; [25]
  viability: 111% (inactive)
[11]; [26]
  viability: 126% (inactive)
[11]; [27]
  viability: 129% (inactive)
[11]; [28]
  viability: 104% (inactive)
[11]; [29]
  viability: 116% (inactive)
[11]; [30]
  viability: 122% (inactive)
[11]; [31]
  viability: 128% (inactive)
[11]; [32]
  viability: 96.7% (active)
[11]; [33]
  viability: 116% (inactive)
[11]; [34]
  viability: 88.7% (active)
[11]; [35]
  viability: 103% (inactive)
[11]; [36]
  viability: 101% (inactive)
[11]; [37]
  viability: 80.5% (active)
[11]; [38]
  viability: 30.3% (active)
[11]; [39]
  viability: 22.4% (active)
[11]; [40]
  viability: 22% (active)
[11]; [41]
  viability: 4.33% (active)
[11]; [42]
  viability: 7.48% (active)
[11]; [43]
  viability: 6.01% (active)
[11]; [44]
  viability: 2.76% (active)
[11]; [45]
  viability: 1.33% (active)
[11]; [46]
  viability: 1.81% (active)
[11]; [47]
  viability: 1.62% (active)
[11]; [48]
  viability: 1.18% (active)
[11]; [49]
  viability: 0.837% (active)
